About 83,000 compounds went through this panel and 20% of them were active in at least one assay; those are over-represented in the sample as a whole.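 Note: values are percent growth. 100 is the growth of untreated cells, values between 100 and 0 indicate rising inhibition; between -100 and 0 indicates cell death.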 Values without a mark were called inactive. Active and inactive are the calls of the source. The calls were made as follows: active = growth percent below 10; inactive = the rest.
What was measured:
Assay in all cases: NCI-60 one-dose screen, 48 h (100 = growth as untreated, 0 = no growth, -100 = all killed)
Settings in all cases: 10 µM unless noted
SR leukemia = system: SR leukemia
OVCAR-8 ovarian = system: OVCAR-8 ovarian
OVCAR-5 ovarian = system: OVCAR-5 ovarian
OVCAR-4 ovarian = system: OVCAR-4 ovarian
SK-OV-3 ovarian = system: SK-OV-3 ovarian
IGROV1 ovarian = system: IGROV1 ovarian
OVCAR-3 ovarian = system: OVCAR-3 ovarian
HS 578T breast = system: HS 578T breast
NCI/ADR-RES ovarian = system: NCI/ADR-RES ovarian
T-47D breast = system: T-47D breast
BT-549 breast = system: BT-549 breast
MDA-MB-435 melanoma = system: MDA-MB-435 melanoma
SW-620 colon = system: SW-620 colon
HCT-116 colon = system: HCT-116 colon
HCC-2998 colon = system: HCC-2998 colon
MCF7 breast = system: MCF7 breast
KM12 colon = system: KM12 colon

Row | SMILES | growth (SR leukemia) | growth (OVCAR-8 ovarian) | growth (OVCAR-5 ovarian) [%] | growth (OVCAR-4 ovarian) | growth (SK-OV-3 ovarian) | growth (IGROV1 ovarian) | growth (OVCAR-3 ovarian) | growth (HS 578T breast) | growth (NCI/ADR-RES ovarian) | growth (T-47D breast) | growth (BT-549 breast) [%] | growth (MDA-MB-435 melanoma) | growth (SW-620 colon) | growth (HCT-116 colon) | growth (HCC-2998 colon) | growth (MCF7 breast) | growth (KM12 colon)
1 | Fc1ccc(-c2cnc3nonc3n2)c(F)c1 | 74.5% | 102% | 96.8 | 93.3% | 92.1% | 108% | 81.5% | 98.1% | 104% | 80.8% | 91.6 | 84.4% | 97% | 96.9% | 93.5% | – | –
2 | CC(=O)C1CCC2C3CC(C)=C4CC(O)CCC4(C)C3CCC12C (configuration not stated) | 89.9% | 106% | 112 | 93.4% | 112% | 104% | 113% | 103% | 101% | – | 100 | 109% | 118% | 90.7% | 98.8% | 100% | 109%
3 | O=c1c2cc(Br)cc(Br)c2nc(-c2ccc(Cl)cc2)n1/N=C/c1cccc(F)c1 | 62.7% | 29.4% | 61 | -11% (active) | 52% | 33.1% | 49.8% | 35.2% | 40.3% | – | 74.4 | 78.8% | 74.7% | 18.5% | 84% | 52.5% | 70.2%
4 | CCCC(CCC)(C(N)=O)C(=O)O | 111% | 102% | 99.6 | 101% | 105% | 119% | 110% | 106% | 107% | 111% | 98.7 | 102% | 103% | – | 100% | 109% | 106%
5 | CCCCCCCCCCCCCC1=NC(C)(C)CN1C(C)C | -46.5% (active) | -12.4% (active) | 39.7 | 7.76% (active) | -2.05% (active) | -30.4% (active) | – | -28.1% (active) | -12.4% (active) | -22.3% (active) | 22.8 | -57.3% (active) | -67.2% (active) | -72.6% (active) | -90.6% (active) | – | –
6 | COc1cccc(-c2nc3sccn3c2-c2ccnc(NCCN3CCCNS3(=O)=O)n2)c1 | 59.5% | 83.8% | 112 | 81.5% | 54.8% | – | 102% | 105% | 105% | 95.3% | 113 | 54.1% | 127% | 74.6% | 118% | 100% | 103%
7 | CCN1C(=O)N(CC)C2C1NN=c1s/c(=C\c3ccc(Br)cc3)c(=O)n12 (configuration not stated) | 14% | 2.86% (active) | 35.1 | 65.7% | 16.1% | 13.3% | 3.78% (active) | 54% | 5.64% (active) | 54.3% | 18.2 | -13.6% (active) | 23.1% | 5.14% (active) | 10.2% | – | 6.77% (active)
8 | Cn1cnc([N+](=O)[O-])c1S(=O)(=O)Oc1cccc2ccccc12 | 17.5% | 73.3% | 82.3 | 81.3% | 95.8% | 36.9% | -73% (active) | 99.7% | 57.6% | -30.9% (active) | 99.9 | 67.9% | 7.26% (active) | – | 88.7% | 44.8% | 88.9%
9 | CC(=O)O[C@H]1CC[C@]2(C)[C@H]3CC=C4[C@@H]5CC(C)(C)CC[C@]5(C(=O)OCC(COC(=O)C(Cl)Cl)(COC(=O)C(Cl)Cl)NC(=O)C(Cl)Cl)CC[C@@]4(C)[C@]3(C)CC[C@H]2C1(C)C | 60.3% | 68.5% | 86.1 | 67.6% | 86.1% | 89.5% | 67% | 83.9% | 78% | 32.7% | 75.2 | 78.6% | 79.4% | – | 86.9% | 41.9% | 52.2%
10 | O=C(Cc1ccc([N+](=O)[O-])cc1)Oc1ccccc1 | 96.7% | 107% | 115 | 111% | 110% | 123% | 119% | 109% | 113% | 109% | 106 | 122% | 114% | – | 106% | 107% | 118%
11 | Cc1nn(-c2ccccc2)c2nc3c(nc12)C1=NCCN1C(c1ccc(Cl)cc1)N3 (configuration not stated) | 6.3% (active) | 87.5% | 91 | 80.3% | 104% | – | 95.4% | 60.7% | 98.6% | – | 98.3 | 51.5% | 76.6% | 68.8% | -25.2% (active) | 35.3% | 66%
12 | O=[N+]([O-])c1ccc(N/N=C\c2ccc(O)cc2O)nc1 | 15.3% | 25.4% | 57.9 | 40% | 25.8% | – | – | 90.8% | 20.6% | 38.5% | 38 | 45% | 56.4% | 21.3% | 10.6% | 27.4% | 29.2%
13 | CC(C)(CCc1ccccn1)C(=O)CCCc1ccccn1 | 90.9% | 105% | 103 | 111% | 108% | 108% | – | 111% | 106% | – | 105 | 109% | 106% | 93.9% | 107% | 98.6% | 106%
14 | O=C(O)CSc1ccc(NCc2oc(CO)cc(=O)c2O)cc1 | 81.8% | 102% | 102 | 103% | 98.7% | 105% | – | 90.9% | 94.3% | 108% | 92.8 | 116% | 105% | 95.2% | 99.9% | 93.8% | 100%
15 | CC(=O)N1N=C(C2C(=O)N(C)C(=O)N(C)C2=O)CC1c1ccccc1C(=O)O (configuration not stated) | 93% | 103% | 104 | 113% | 94.8% | – | 109% | 92.1% | 105% | 95.4% | 91.8 | 102% | 107% | 91.3% | 113% | 101% | 114%
16 | CC(NC(=O)c1ccccc1)C(=O)Nc1ccccc1 (configuration not stated) | 89.9% | 103% | 107 | 114% | 113% | 128% | 135% | 114% | 108% | 117% | 104 | 112% | 108% | – | 99.4% | 97.9% | 108%
17 | O=C(NCCN1CCCCC1)n1cc(-c2ccncc2)c(-c2ccc(Cl)c(O)c2)n1 | 70.9% | 89.1% | 96.5 | 122% | 71.5% | 74% | – | 92.5% | 95.6% | 79.2% | 68.9 | 58.9% | 100% | 44.6% | 113% | 91% | –
18 | O=C(c1ccccc1)C1OC1C(=O)c1ccccc1 (configuration not stated) | 14.3% | 25.4% | 30.2 | 60.1% | 54.3% | 24.6% | 35.2% | 54.2% | -18.5% (active) | – | 92.1 | 1.06% (active) | 27.7% | -5.13% (active) | 69.8% | 16.8% | 55.5%
19 | CCCCc1nc(Cl)c(C2CC(c3ccc(S(N)(=O)=O)cc3)=NN2c2cc(Cl)cc(Cl)c2)[nH]1 (configuration not stated) | 0.947% (active) | 47.1% | 65.7 | 51.4% | 69.6% | 65.6% | – | 36.9% | 90% | 42.5% | 60.3 | 35.7% | 58% | 14.7% | 29.4% | 6.51% (active) | 32.1%

— PubChem BioAssay (NCI)
